Holding throughout (assay): NCI-60 one-dose screen, 48 h (100 = growth as untreated, 0 = no growth, -100 = all killed)
Experiment [1] has as its system HCT-15 colon. The following applies: 10 µM unless noted.
In experiment [2] the test system is HT29 colon. As to conditions: 10 µM unless noted.
Experiment [3] has as its system SNB-75 CNS. As to conditions: 10 µM unless noted.
In experiment [4] the test system is SNB-19 CNS. As to conditions: 10 µM unless noted.
In experiment [5] the test system is U251 CNS. As to conditions: 10 µM unless noted.
Experiment [6] deals with PC-3 prostate. As to conditions: 10 µM unless noted.
In experiment [7] the test system is SK-MEL-5 melanoma. The following applies: 10 µM unless noted.
Experiment [8] relates to LOX IMVI melanoma. The following applies: 10 µM unless noted.
In experiment [9] the test system is SK-MEL-28 melanoma. The following applies: 10 µM unless noted.
Experiment [10] relates to SK-MEL-2 melanoma. The following applies: 10 µM unless noted.
The subject of experiment [11] is EKVX NSCLC. As to conditions: 10 µM unless noted.
For experiment [12], the system named is SN12C renal. The following applies: 10 µM unless noted.
Experiment [13] deals with UO-31 renal. The following applies: 10 µM unless noted.
The test system of experiment [14] is TK-10 renal. The following applies: 10 µM unless noted.
In experiment [15] the test system is ACHN renal. The following applies: 10 µM unless noted.
Experiment [16] relates to CAKI-1 renal. As to conditions: 10 µM unless noted.
For experiment [17], the system named is A498 renal. As to conditions: 10 µM.
Experiment [18] has as its system HL-60(TB) leukemia. As to conditions: 10 µM unless noted.
The test system of experiment [19] is CCRF-CEM leukemia. As to conditions: 10 µM unless noted.
Experiment [20] has as its system UACC-62 melanoma. The following applies: 10 µM unless noted.

This is part of a sample that, as a whole, favours compounds with a hit. Of some 83,000 tested, about 20% had one in any assay.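 Interpretation: 100, growth as untreated; towards 0, rising growth inhibition; 0, no net growth; 0 to -100, cell death. Compounds scoring below 10 were considered active.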 A number with no mark means an inactive call. Calls of active or inactive are those of the source.

Turning to `COC(=O)[C@@H](C)C[C@H](Cc1ccccc1)NC(=O)c1csc([C@@H](C[C@H](C(C)C)N(C)C(=O)[C@@H](NC(=O)C23CC(NC(C)=O)(C2)C3)C2CC2)OC(C)=O)n1`, the growth in experiment [1] is 92%; in experiment [2] it was 20.9%; in experiment [3], 14%; in [4], 65.3%; in experiment [5] it was 33.1%; in [6] it was 44.4%. Also, the growth is 30.5% in experiment [7]; 31.7% in experiment [8]; 61.3% in experiment [9]; 49% in experiment [10]; 78.8% in experiment [11]; 51.7% in [12]. For the same molecule, the growth is 95.4% in [13]; 77.1% in [14]; 96.2% in experiment [15]; 95.3% in experiment [16]; 48.3% in experiment [17]; -17.2% (active) in experiment [18]. Further, the growth in [19] is 9.99% (active).

Turning to `N#CC1(c2ccccc2)CCN(Cc2ccccc2)CC1`, the growth was 94.1% in experiment [1]; 101% in experiment [2]; 121% in [3]; 114% in experiment [4]; 107% in experiment [5]; 84.2% in experiment [6]. In addition, the growth in experiment [7] was 102%; in experiment [20], 110%; in experiment [8] it was 102%; in experiment [11] it was 96.2%; in [12], 114%; in experiment [13], 108%. For the same molecule, the growth in [14] is 88.4%; in experiment [15] it was 98%; in [16], 94.7%; in experiment [17], 64.8%; in experiment [18] it was 102%.

In the case of `Cc1cc(N(CCCl)CCCl)ccc1/C=N\NC(=O)c1ccncc1`, the growth is 88.9% in experiment [1]; 98.3% in experiment [2]; 87.1% in experiment [3]; 106% in [4]; 90.5% in experiment [5]; 88.9% in experiment [6]. Moreover, the growth in [7] was 76.1%; in experiment [20] it was 53.1%; in experiment [9] it was 99.7%; in experiment [10], 120%; in [11], 94.3%; in experiment [12], 64.5%. Further, the growth in [13] was 82.5%; in experiment [14], 93.1%; in experiment [15], 73.9%; in experiment [16] it was 33.2%; in experiment [17] it was -94.9% (active); in [18], 53.4%. Besides, the growth in experiment [19] is 68.2%.

With `O=C1NC(=O)C(=Cc2cccn2CCCCCn2c3ccccc3c(=O)c3ccccc32)C(=O)N1`, the growth was 92.8% in experiment [1]; 103% in [2]; 101% in experiment [3]; 101% in experiment [4]; 96.8% in experiment [5]; 91% in [6]. The growth in experiment [7] is 98.6%; in [8] it was 95.3%; in experiment [9], 111%; in [10], 107%; in experiment [11], 105%; in [12], 106%. The growth in [13] was 79.4%; in experiment [14] it was 101%; in [15] it was 105%; in experiment [16], 103%; in experiment [17] it was 104%; in experiment [18] it was 92.2%. Moreover, the growth in experiment [19] was 100%.

In the case of `Nc1cc2nc3ccccc3nc2cc1N`, the growth is 88.5% in experiment [1]; 105% in experiment [2]; 85.5% in experiment [3]; 85.6% in experiment [4]; 77.2% in experiment [5]; 79.3% in [6]. In addition, the growth in experiment [7] was 87%; in experiment [8], 80.8%; in experiment [9], 129%; in [10], 107%; in experiment [11], 84.8%; in [12], 80.5%. Moreover, the growth in experiment [13] is 74.2%; in experiment [14], 110%; in experiment [15], 99.2%; in experiment [16], 101%; in [17], 78.3%; in experiment [18], 87.5%. Besides, the growth in experiment [19] is 94%.

`CN(C)C(=O)Oc1ccc(Br)cc1`: the growth in [1] is 105%; in experiment [2], 109%; in experiment [3] it was 89%; in experiment [4], 107%; in experiment [5], 98.3%; in experiment [6], 97.1%. For the same molecule, the growth in experiment [7] is 98.8%; in experiment [20], 113%; in [8], 96.4%; in experiment [12], 106%; in experiment [13], 85.1%; in [14] it was 99.8%. The growth in experiment [15] is 109%; in [16], 95.5%; in experiment [17], 117%; in [18], 102%; in experiment [19], 89.7%.

In the case of `COc1ccc2nc(NC(=O)COc3cc(/C=C\c4cc(OC)c(OC)c(OC)c4)ccc3OC)sc2c1`, the growth was 15.5% in experiment [1]; 10.3% in experiment [2]; -5.27% (active) in [3]; 31.5% in [4]; 20.4% in experiment [5]; 30.4% in [6]. Further, the growth in experiment [7] is 10.8%; in [20] it was 33.8%; in experiment [8], 8.81% (active); in [10], 16.7%; in experiment [11], 44.7%; in experiment [12], 45.3%. In addition, the growth is 23.6% in [14]; 42.8% in experiment [15]; 6.25% (active) in [16]; -5.19% (active) in experiment [17]; 25% in experiment [18]; 22.6% in experiment [19].

Take `CCCCCCCCCCCCCCCCCC1OC[C@@H](COC(=O)O[C@@H](C(=O)O[C@H]2C[C@@]3(O)[C@@H](OC(=O)c4ccccc4)[C@@H]4[C@]5(OC(C)=O)CO[C@@H]5C[C@H](O)[C@@]4(C)C(=O)[C@H](OC(C)=O)C(=C2C)C3(C)C)[C@@H](NC(=O)c2ccccc2)c2ccccc2)O1` (some centres not stated): the growth in experiment [1] was 100%; in experiment [2], 18.2%; in experiment [3], 50.2%; in [4], 62.1%; in experiment [5], 58%; in [6] it was 46.6%. The growth in experiment [7] was 75.7%; in [20], 58.7%; in experiment [9] it was 59%; in [10], 82.9%; in experiment [11] it was 96.9%; in experiment [12], 72%. Also, the growth in experiment [13] is 93.5%; in experiment [14], 108%; in experiment [15] it was 92.4%; in experiment [16], 89.3%; in [17], 70.9%; in experiment [18] it was 35.8%. For the same molecule, the growth in experiment [19] is 59.2%.

(Values after PubChem BioAssay (NCI).)
